Test [1] in a line: antimalarial activity against Dd2 strain (AID 2302;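 active = growth inhibition above 50% at the single 2 µM test dose, taken to imply half-maximal potency below 2 µM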;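 also: 0% = DMSO untreated growth and 100% = chloroquine plus artemisinin killed control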). Conditions: P. falciparum Dd2 in RBCs, LDH growth readout, 72 h; at 2 µM; stronger effect = higher value.
A short description of test [2]: HepG2 cytotoxicity, primary screen, cytotoxicity control for P. falciparum antimalarial project, cell-based, ATP luminescence (AID 2303;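 active = inhibition above 50%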;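 also: 0% = DMSO wells and 100% = digitonin-killed cells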). Conditions: HepG2 viability, 24-48 h, at 10 µM, stronger effect = higher value.
Test [3] addresses L-lactate dehydrogenase (Plasmodium falciparum (isolate CDC / Honduras)) (UniProt Q27743). Briefly: PfLDH activity inhibition – cell lysate, 3D7 strain, counter-screen for P. falciparum growth inhibition project (AID 2304).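 Also: 0% = vehicle and 100% = reference inhibitor.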 Conditions: P. falciparum 3D7 crude extract, LDH APAD/NBT absorbance; at 2 µM; stronger effect = higher value. (In general: The purpose of a counterscreen is to sort out artefacts and off-target activity.)

Test [4] in a line: inhibition of 3D7 malaria parasite growth – strain 3D7 (AID 2306).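 Also: 0% = DMSO wells and 100% = chloroquine plus artemisinin control wells.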 Particulars: P. falciparum 3D7 erythrocytic growth, LDH absorbance, 72 h; at 2 µM; stronger effect = higher value.
For test [5], the target named is Calcium-dependent protein kinase 1 (Plasmodium falciparum (isolate 3D7)) (UniProt P62344). Briefly: PfCDPK1 kinase inhibitors, biochemical, TCAMS library (AID 1159585; cut-off not given, nearly all actives have IC50 up to about 0.98 µM;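 also: inhibitors leave more ATP so luminescence rises with inhibition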). Conditions: recombinant PfCDPK1, Kinase-Glo ATP depletion luminescence.
Chain of Calcium-dependent protein kinase 1 (Plasmodium falciparum (isolate 3D7)) (P62344 whole entry, looked up): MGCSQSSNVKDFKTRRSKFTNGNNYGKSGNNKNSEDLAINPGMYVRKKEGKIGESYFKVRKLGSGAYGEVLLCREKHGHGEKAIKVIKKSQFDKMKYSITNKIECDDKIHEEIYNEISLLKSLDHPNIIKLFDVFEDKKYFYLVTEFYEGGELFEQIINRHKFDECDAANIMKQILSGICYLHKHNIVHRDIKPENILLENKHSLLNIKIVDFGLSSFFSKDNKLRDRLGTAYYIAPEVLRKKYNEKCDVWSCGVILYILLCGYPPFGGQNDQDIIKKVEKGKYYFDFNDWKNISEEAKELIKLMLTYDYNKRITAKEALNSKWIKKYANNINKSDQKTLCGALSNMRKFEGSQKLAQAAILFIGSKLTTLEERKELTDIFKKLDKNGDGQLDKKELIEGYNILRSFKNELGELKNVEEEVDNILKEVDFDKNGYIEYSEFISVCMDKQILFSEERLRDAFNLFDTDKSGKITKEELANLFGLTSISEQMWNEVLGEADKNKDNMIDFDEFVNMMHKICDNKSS
Test [6] addresses Plasmodium falciparum protein kinase 6 (PK6, PF3D7_1337100) (UniProt Q8IDW1). Briefly: PfPK6 kinase inhibitors, biochemical, TCAMS library (AID 1159586). Particulars: recombinant PfPK6, Kinase-Glo ATP depletion luminescence. On the technique in general: In Kinase-Glo more light means more ATP remaining.
The target of test [7] is Protein kinase 7 (PK7), Plasmodium falciparum 3D7 (PF3D7_0213400) (UniProt Q7YTF7). Briefly: inhibition of Plasmodium PK7 catalytic activity – biochemical, TCAMS antimalarial set, Kinase-Glo luminescence (AID 1159587). Particulars: recombinant PfPK7, Kinase-Glo ATP depletion luminescence.
Chain of Protein kinase 7 (PK7), Plasmodium falciparum 3D7 (PF3D7_0213400) (Q7YTF7 1-343): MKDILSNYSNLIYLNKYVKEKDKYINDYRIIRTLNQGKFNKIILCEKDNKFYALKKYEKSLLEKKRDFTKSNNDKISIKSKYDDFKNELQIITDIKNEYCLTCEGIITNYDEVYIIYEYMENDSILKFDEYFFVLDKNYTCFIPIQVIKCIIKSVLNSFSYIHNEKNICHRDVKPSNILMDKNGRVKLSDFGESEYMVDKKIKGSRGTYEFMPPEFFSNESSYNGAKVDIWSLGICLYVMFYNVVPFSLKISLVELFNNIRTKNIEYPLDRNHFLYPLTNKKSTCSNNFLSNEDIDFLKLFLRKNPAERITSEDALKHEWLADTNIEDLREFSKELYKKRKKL
Test [8] addresses Calcium-dependent protein kinase 4 (Plasmodium falciparum (isolate 3D7)) (UniProt Q8IBS5). Briefly: PfCDPK4 kinase inhibitors, biochemical, TCAMS library (AID 1159588; cut-off not given, nearly all actives have IC50 up to about 0.91 µM). Conditions: recombinant PfCDPK4, Kinase-Glo ATP depletion luminescence.

Unmarked numbers belong to inactive results. For some of these results: Entries with a potency or affinity are not part of this list. The source made the active and inactive calls. Unless noted, no rule for the calls is given here.

Chain of L-lactate dehydrogenase (Plasmodium falciparum (isolate CDC / Honduras)) (Q27743 whole entry, looked up): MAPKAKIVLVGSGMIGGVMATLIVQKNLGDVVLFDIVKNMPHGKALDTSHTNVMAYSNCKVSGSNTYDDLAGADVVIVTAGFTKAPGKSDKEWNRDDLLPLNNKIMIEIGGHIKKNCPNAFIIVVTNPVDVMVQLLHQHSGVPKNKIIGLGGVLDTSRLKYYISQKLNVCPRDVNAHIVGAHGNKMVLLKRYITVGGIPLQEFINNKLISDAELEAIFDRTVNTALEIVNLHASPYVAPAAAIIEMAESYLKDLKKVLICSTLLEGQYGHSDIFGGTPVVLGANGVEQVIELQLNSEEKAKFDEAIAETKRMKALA
Chain of Plasmodium falciparum protein kinase 6 (PK6, PF3D7_1337100) (Q8IDW1 1-305): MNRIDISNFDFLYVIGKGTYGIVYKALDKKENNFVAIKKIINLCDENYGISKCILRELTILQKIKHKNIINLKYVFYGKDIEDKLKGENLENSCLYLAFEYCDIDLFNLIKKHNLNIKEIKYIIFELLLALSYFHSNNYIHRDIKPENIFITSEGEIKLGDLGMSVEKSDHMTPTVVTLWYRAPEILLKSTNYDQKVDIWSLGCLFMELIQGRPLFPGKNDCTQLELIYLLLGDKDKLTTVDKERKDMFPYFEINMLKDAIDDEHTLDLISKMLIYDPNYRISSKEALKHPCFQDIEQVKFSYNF
Chain of Calcium-dependent protein kinase 4 (Plasmodium falciparum (isolate 3D7)) (Q8IBS5 whole entry, looked up): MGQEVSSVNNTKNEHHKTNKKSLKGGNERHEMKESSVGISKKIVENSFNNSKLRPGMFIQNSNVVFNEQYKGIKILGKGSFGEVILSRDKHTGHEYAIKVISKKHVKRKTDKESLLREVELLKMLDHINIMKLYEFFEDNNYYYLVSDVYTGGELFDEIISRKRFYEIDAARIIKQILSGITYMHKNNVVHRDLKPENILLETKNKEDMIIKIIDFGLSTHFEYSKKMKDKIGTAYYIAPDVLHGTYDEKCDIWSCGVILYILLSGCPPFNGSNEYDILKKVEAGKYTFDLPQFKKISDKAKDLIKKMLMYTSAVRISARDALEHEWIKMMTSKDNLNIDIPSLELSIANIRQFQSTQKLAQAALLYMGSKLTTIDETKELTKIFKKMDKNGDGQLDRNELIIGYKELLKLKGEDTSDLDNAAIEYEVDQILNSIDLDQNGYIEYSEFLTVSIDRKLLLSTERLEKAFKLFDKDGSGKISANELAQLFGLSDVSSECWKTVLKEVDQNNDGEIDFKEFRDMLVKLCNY

Usually inhibition stands for the change of the read-out against control, counted positive when it falls. As to `C[C@@H](CC1CCCCC1)OC(=O)N(C)[C@H]1CCN(C#N)C1`, the figures for the growth inhibition in test [1] and in test [4] were 62% (active) and 84% (active), respectively. Further, the inhibition in test [2] is 4%; in test [3], -6%. Further, the result in test [5], in test [6], in test [7] and in test [8] was inactive.

For `CC(C)CN(Cc1c(O)ccc2[nH]c(-c3ccc(F)cc3F)nc12)CC(C)C`, the growth inhibition in test [1] was 92% (active); in test [4], 98% (active). In addition, the inhibition in test [2] is 11%; in test [3], -2%. Also, the result in test [5], in test [6], in test [7] and in test [8] was inactive.

Consider `COc1ccc(CNc2nccc3ccc(-c4ccc5nccn5c4)cc23)cc1`, for which the growth inhibition is 47% in test [1] and 95% (active) in test [4]. Moreover, the figures for the inhibition in test [2] and in test [3] were 17% and -4%, respectively. Moreover, the outcome in test [5], in test [6], in test [7] and in test [8] was inactive.

`O=S(=O)(NCCN1CCCC1)c1ccc(-c2ccc(CNCc3ccsc3)cc2)s1`: the values for the growth inhibition in test [1] and in test [4] were 40% and 99% (active), respectively. In addition, the inhibition in test [2] was 31%; in test [3] it was 7%. The result in test [5], in test [6], in test [7] and in test [8] was inactive.

Regarding `CC(=O)Nc1cccc(NC(=O)CSc2ccc(-c3nc4ccccc4[nH]3)cn2)c1`, the values for the growth inhibition in test [1] and in test [4] were 73% (active) and 97% (active), respectively. The inhibition in test [2] is 22%; in test [3], -4%. Also, the outcome in test [5], in test [6], in test [7] and in test [8] was inactive.

Regarding `CN(Cc1cccc(F)c1)C1CCN(c2cc(NC(=O)c3ccc(F)cc3)ccn2)C1` (stereo not given), the growth inhibition in test [1] is 14%; in test [4], 83% (active). In addition, the inhibition in test [2] was 7%; in test [3], -3%. For the same compound, the result in test [5], in test [6], in test [7] and in test [8] was inactive.

Take `CCc1ccccc1N1CCN(CCCCNC(=O)c2ccc(NC(=O)c3ccc(Cl)cc3)cc2)CC1`: the growth inhibition was 4% in test [1] and 96% (active) in test [4]. Further, the inhibition in test [2] is 21%; in test [3] it was -4%. The outcome in test [5], in test [6], in test [7] and in test [8] was inactive.

With `CCOc1c(Br)cc(Br)cc1CNCCCCNc1nc2ccccc2[nH]1`, the growth inhibition in test [1] is 37%; in test [4], 101% (active). Also, the inhibition in test [2] is 25%; in test [3], -4%. Further, the result in test [5], in test [6], in test [7] and in test [8] was inactive.

Turning to `NC1=NC2(CCCCC2)N(OCC2CCCCC2)C(N)=N1`, the growth inhibition in test [1] was 49%; in test [4] it was 96% (active). The inhibition in test [2] was 70% (active); in test [3] it was 0%. The outcome in test [5], in test [6], in test [7] and in test [8] was inactive.

`O=C(NC1CCN(CC2(c3ccc(Cl)cc3)CCCCC2)CC1)c1ccn[nH]1`: the values for the growth inhibition in test [1] and in test [4] were 96% (active) and 98% (active), respectively. For the same compound, the values for the inhibition in test [2] and in test [3] were -3% and 4%, respectively. The result in test [5], in test [6], in test [7] and in test [8] was inactive.

For the compound `CCOc1ccc(NC(=O)c2ccc(NCCCN3CC(C)CC(C)C3)c([N+](=O)[O-])c2)cc1` (stereo not given), the figures for the growth inhibition in test [1] and in test [4] were 60% (active) and 101% (active), respectively. For the same compound, the inhibition in test [2] was 3%; in test [3], -4%. Also, the outcome in test [5], in test [6], in test [7] and in test [8] was inactive.

Consider `COc1cc(NC(=O)NC(CCN2CCC3(CCc4ccccc43)CC2)c2ccc(Cl)c(Cl)c2)cc(OC)c1OC` (stereo not given), for which the values for the growth inhibition in test [1] and in test [4] were 66% (active) and 90% (active), respectively. The inhibition in test [2] was 66% (active); in test [3], 6%. For the same compound, the outcome in test [5], in test [6], in test [7] and in test [8] was inactive.

Turning to `O=S(=O)(NCCN1CCCC1)c1cccc(-c2cccc(CNCc3ccccc3)c2)c1`, the figures for the growth inhibition in test [1] and in test [4] were 73% (active) and 97% (active), respectively. Moreover, the inhibition in test [2] is 32%; in test [3], -7%. Further, the outcome in test [5], in test [6], in test [7] and in test [8] was inactive.

As to `O=C(Nc1ccc(Cl)c(C(F)(F)F)c1)NC1CCN(CCCCCNC(=O)[C@@H]2C[C@H]2c2ccc(Cl)c(Cl)c2)CC1`, the growth inhibition in test [1] is 41%; in test [4], 100% (active). In addition, the values for the inhibition in test [2] and in test [3] were 79% (active) and -1%, respectively. The outcome in test [5], in test [6], in test [7] and in test [8] was inactive.

For `CCCN(Cc1nnc(-c2cccs2)o1)C(=O)CSc1nnnn1-c1cc(C)cc(C)c1`, the growth inhibition in test [1] was 71% (active); in test [4], 92% (active). For the same compound, the figures for the inhibition in test [2] and in test [3] were 2% and 8%, respectively. Also, the outcome in test [5], in test [6], in test [7] and in test [8] was inactive.

Turning to `COc1ccc(NC(=O)CCNc2cc(C)nc(NCc3cccc(C)c3)n2)cc1`, the growth inhibition in test [1] was 25%; in test [4], 100% (active). Also, the inhibition in test [2] was 14%; in test [3] it was 1%. Also, the outcome in test [5], in test [6], in test [7] and in test [8] was inactive.

For the compound `COc1ccc2c(NN=Cc3cccnc3)ccnc2c1`, the growth inhibition in test [1] is 26%; in test [4], 97% (active). The inhibition in test [2] was 3%; in test [3] it was -4%. The result in test [5], in test [6], in test [7] and in test [8] was inactive.

Turning to `COc1ccc2cc(C(=O)Nc3ccc4c(c3)CCN(C3CCC3)CC4)ccc2c1`, the growth inhibition was 9% in test [1] and 101% (active) in test [4]. The inhibition in test [2] was 34%; in test [3], 2%. In addition, the result in test [5], in test [6], in test [7] and in test [8] was inactive.

Take `COc1c(OC)c(OC)c2ccccc2c1CCNCCCCNCCc1c(OC)c(OC)c(OC)c2ccccc12`: the growth inhibition was 72% (active) in test [1] and 99% (active) in test [4]. The results for the inhibition in test [2] and in test [3] were 100% (active) and -3%, respectively. Also, the result in test [5], in test [6], in test [7] and in test [8] was inactive.

As to `N#Cc1cccc(NC(=O)c2ccc(S(=O)(=O)NCC3CCCN3CC3CCCCC3)cc2)c1` (stereo not given), the growth inhibition in test [1] was 18%; in test [4], 88% (active). Further, the results for the inhibition in test [2] and in test [3] were 25% and 4%, respectively. The result in test [5], in test [6], in test [7] and in test [8] was inactive.
